Data reported in PubChem BioAssay (NCI).
About 83,000 compounds went through this panel and 20% of them were active in at least one assay; those are over-represented in the sample as a whole.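 Growth was measured after 48 h exposure to one concentration of compound in 96-well plates. Values under 10 count as active.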 The source made the active and inactive calls.

system: A498 renal; assay: NCI-60 one-dose screen, 48 h (100 = growth as untreated, 0 = no growth, -100 = all killed); conditions: 10 µM unless noted
Protocol: Growth inhibition of the A498 human tumor cell line is measured as a screen for anti-cancer activity. Cells are grown in 96 well plates and exposed to the test compound for 48 hours. Compounds are tested at a single concentration, which is 10^-5 M for most compounds. The reported endpoint is percent growth (GI% or GIPRCNT), where numbers from 0 - 100% represent growth inhibition, and numbers from -100% - 0 represent cell death. For example, a value of 40 represents 60% growth inhibition. A value of 0 means no net growth occurred over the course of the experiment. A value of -40 indicates 40% of cells at the beginning of the experiment died by the end of the experiment. A value of -100 means all cells are dead at the end of the experiment.
NCI-60 Human Tumor Cell Lines Screen was performed using the standard one-dose NCI protocol, which is described in more detail at https://dtp.cancer.gov/discovery_development/nci-60/default.htm.
Compounds with GIPRCNT values below 10 were considered active. Activity score was based on GIPRCNT using the following formula: […]
Score is 0 for GIPRCNT values of 100 or above, 50 for GIPRCNT values of 0, and 100 for GIPRCNT values of -100.

O=C1/C(=C(/c2ccccc2)N2CCOCC2)Cc2ccccc21 was tested. Which growth did it give?
The growth was 51.4% (inactive).

Cc1cc(C)nc(SC2=C(Nc3cccc(Cl)c3)C(=O)N(Cc3ccccc3)C2=O)n1 was tested. Which growth did it give?
The growth was 67.2% [30 µM] (inactive).

Which growth does the source give for CCOC(=O)c1cc(C(=O)c2ccc(O)c(O)c2)n2ccc(-c3ccn4c(C(=O)c5ccc(O)c(O)c5)cc(C(=O)OCC)c4c3)cc12 here?
The growth was 96.6% (inactive).

Which growth does the source give for FC(F)(F)Oc1ccc2nc3nc4ccc[nH]c4cc3c2c1 here?
Its growth is 98.1% (inactive).

With COc1ccc(-c2n[nH]nc2-c2csc3ccccc23)cc1OC as the compound, how does the growth read?
Its growth is 1.02% (active).

O=S(=O)(Nc1ccc(NS(=O)(=O)c2ccccc2)c(Cl)c1)c1ccccc1 was tested. Which growth did it give?
The growth was 113% (inactive).

For CCCCN1CCCn2c1nc1c2c(=O)n(CCC)c(=O)n1CCC, which growth is on record?
The growth was 80.2% (inactive).

C=C1c2nc3ccccc3n2C=C(c2cccc(Cl)c2)N1Cc1ccc(OC)cc1 was tested. Which growth did it give?
The growth was 91.7% (inactive).

With N#Cc1c(N)n(CCNC(=O)c2ccccc2)c2nc3ccccc3nc12 as the compound, how does the growth read?
The growth was 135% (inactive).

For CC(=O)O[C@H]1CC[C@]2(C)[C@H]3CC=C4[C@@H]5CC(C)(C)CC[C@]5(C(=O)NCCNCCN)CC[C@@]4(C)[C@]3(C)CC[C@H]2C1(C)C, which growth is on record?
Its growth is 38.6% (inactive).

For Cc1cc2nc3[nH]c4ccccc4c3nc2cc1C, which growth is on record?
The growth was 121% (inactive).

With CSc1nc(-c2cccc(NC(=O)CCl)c2)c(C#N)c(=O)n1C as the compound, how does the growth read?
The growth was 90.2% (inactive).

For CC(=O)Nc1ccc(-n2c(O)c(/C=N/NC(=O)Cc3ccccc3Nc3c(Cl)cccc3Cl)sc2=S)cc1, which growth is on record?
The growth was 97.1% (inactive).

Cc1ccc(NC(=O)C2CCC(CN3CCN(C)CC3)CC2)cc1Nc1nccc(-c2cccnc2)n1 (stereo not given) was tested. Which growth did it give?
The growth was 89.6% (inactive).

O=C(/C=C/c1cccc(Cl)c1)c1ccc(O)c(CN2CCN(c3cc4c(cc3F)c(=O)c(C(=O)O)cn4C3CC3)CC2)c1 was tested. Which growth did it give?
The growth was 25.9% (inactive).

For COc1cc(/C=C/c2cc(/C=C/c3ccc(O)c(OC)c3)n(-c3c(Cl)cccc3Cl)c(=O)n2)ccc1O, which growth is on record?
Its growth is 78.5% (inactive).

With COc1ccc(-n2nc(C)c3c(Nc4ccc(NC(=O)Nc5cccc(C(F)(F)F)c5)cc4)ncnc32)cc1 as the compound, how does the growth read?
Its growth is 48.5% (inactive).

With CC(C)n1c(/C=C/[C@@H](O)C[C@@H](O)CC(=O)O)c(-c2ccc(F)cc2)c2ccccc21 as the compound, how does the growth read?
Its growth is -21.3% (active).

COc1ccc(-c2cc(Nc3ccnc(N4CCOCC4)n3)on2)cc1 was tested. Which growth did it give?
Its growth is -0.776% (active).

Which growth does the source give for Clc1ccc2c(NCCCCNc3nc(N4CCCCC4)nc4ccccc34)ccnc2c1 here?
Its growth is 41.1% (inactive).

Which growth does the source give for CC(C)(C)c1cc(C(C)(C)C)cc(S(=O)(=O)Nc2cc3ccccc3cc2C(=O)NCCN)c1 here?
Its growth is -2.57% (active).

With Clc1ccc2c(NCCCCNc3nc(N4CCOCC4)nc4ccccc34)ccnc2c1 as the compound, how does the growth read?
Its growth is 90.4% (inactive).

Which growth does the source give for Cn1cc(-c2nonc2-c2cn(C)c3ccc(F)cc23)c2ccccc21 here?
Its growth is -2.88% (active).

Cc1nc2c3c(-c4ccccc4)c(-c4ccccc4)oc3ncn2n1 was tested. Which growth did it give?
The growth was 67.9% (inactive).

How did the growth turn out when COc1ccc(NC(=O)c2ccc(/C=C/C(=O)c3ncc[nH]3)cc2)cc1 was run?
Its growth is 86.8% (inactive).

For COc1ccccc1NS(=O)(=O)c1ccc2oc(SC(C)C)nc2c1, which growth is on record?
The growth was 91.4% (inactive).

Cc1ccc(NC(=O)/C=C/c2ccccc2)c(C(N)=O)c1 was tested. Which growth did it give?
Its growth is 53.8% (inactive).

With Cc1cc(N2CCSCC2)nc(NC2CCCC(Nc3ccnc4cc(Cl)ccc34)C2)n1 (stereo not given) as the compound, how does the growth read?
Its growth is 22.9% (inactive).

With Cc1cc(N2CCN(c3ccnc4cc(Cl)ccc34)CC2)nc(NC2CCCCC2)n1 as the compound, how does the growth read?
The growth was -2.63% (active).

How did the growth turn out when O=C(COc1cccc(/C=C2\COc3ccc(Cl)cc3C2=O)c1)c1ccc(Cl)cc1 was run?
Its growth is 111% (inactive).

For CCN1CCC2(CC1)NC(=O)c1c(c3ccc(Cl)c(Cl)c3n1C)C2C#N (stereo not given), which growth is on record?
Its growth is 3.01% (active).

Which growth does the source give for Cc1cc(N2CCCC2)nc(NC2CCCC(Nc3ccnc4cc(Cl)ccc34)C2)n1 (stereo not given) here?
The growth was -18.4% (active).

With Clc1ccc2c(NCCNc3nc(N4CCCCC4)nc4ccccc34)ccnc2c1 as the compound, how does the growth read?
Its growth is 75.8% (inactive).

N#C/C(=C\c1ccc(-c2cc(C(F)(F)F)ccc2Cl)o1)c1nc(-c2ccco2)cs1 was tested. Which growth did it give?
The growth was 105% (inactive).

How did the growth turn out when NC(CSC(c1ccccc1)(c1ccccc1)c1ccc(Cl)cc1)C(=O)O (stereo not given) was run?
The growth was 26.7% (inactive).

Cc1cc(C)nc(SC2=C(Nc3cccc(Cl)c3C)C(=O)N(Cc3ccccc3)C2=O)n1 was tested. Which growth did it give?
The growth was 40.1% [30 µM] (inactive).

O=c1nc2oc3ccc4ccccc4c3cc-2s1 was tested. Which growth did it give?
Its growth is -1.24% (active).

Which growth does the source give for COc1ccc(S(=O)(=O)N2CC3(COC3)C2)cc1NC(=O)c1[nH]c(C)c2c1CCCCC2=O here?
Its growth is 69.8% (inactive).

Cc1cc(C)nc(SC2=C(Nc3ccc(C)c(Cl)c3)C(=O)N(Cc3ccccc3)C2=O)n1 was tested. Which growth did it give?
Its growth is 69.5% [30 µM] (inactive).

C=C1C(=O)O[C@H]2[C@H]1CC/C(COC(=O)c1cc3cc(OC)ccc3[nH]1)=C\CC[C@@]1(C)O[C@@H]21 was tested. Which growth did it give?
Its growth is -95.3% (active).
